Results taken from PubChem BioAssay (NCI).
This is part of a sample that, as a whole, favours compounds with a hit. Of some 79,000 tested, about 15% had one in any assay. Rule as the data show it: active = growth inhibition above about 70%; inactive = the rest.

Tests used:
[1] = NCI Yeast Anticancer Drug Screen. Data for the rad50 strain (AID 155);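 also: 0% = growth of vehicle-only cultures of the same strain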; details: S. cerevisiae rad50 strain growth inhibition; at 50.0 µM; hits give high values
In short: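 Compounds were tested on a yeast strain with an engineered DNA damage repair alteration; the reported value is growth inhibition normalised to vehicle treatment.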

[2] = NCI Yeast Anticancer Drug Screen. Data for the mec2-1 strain (AID 157); details: S. cerevisiae mec2-1 strain, at 50.0 µM, hits give high values
In short: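 Yeast mec2-1 mutant treated with compound. Readout: growth inhibition vs vehicle controls.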

[3] = NCI Yeast Anticancer Drug Screen. Data for the sgs1 mgt1 strain (AID 161);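 also: 0% = growth of cultures given vehicle only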; details: S. cerevisiae sgs1 mgt1 strain, at 50.0 µM, hits give high values
In short: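 Test agents were incubated with a DNA-repair-mutant yeast strain. Growth was then read and compared against vehicle-treated controls.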

[4] = NCI Yeast Anticancer Drug Screen. Data for the cln2 rad14 strain (AID 165);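 also: 0% = growth equal to vehicle treated cultures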; details: S. cerevisiae cln2 rad14 strain, at 50.0 µM, hits give high values
In short: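 cln2 rad14 yeast strain; compound exposure; growth inhibition read vs vehicle controls.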

[5] = NCI Yeast Anticancer Drug Screen. Data for the bub3 strain (AID 167); details: S. cerevisiae bub3 mutant strain, at 50.0 µM, hits give high values
In short: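 Growth of a checkpoint-deficient yeast mutant is measured after compound exposure. Values represent inhibition relative to vehicle.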

[6] = NCI Yeast Anticancer Drug Screen. Data for the mlh1 rad18 strain (AID 175); details: S. cerevisiae mlh1 rad18 strain growth inhibition; at 50.0 µM; hits give high values
In short: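 Yeast w/ defined DNA-repair lesions; compound exposure; growth vs vehicle controls → % inhibition.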

Measured: growth inhibition

COC(=O)C1=NC(=S)N=C(C(=O)OC)C1(C)C(=O)c1ccc(Cl)cc1
inactive: [1] -2.55% | [2] 2.65% | [3] -14.9% | [4] 17.2% | [5] 2.75% | [6] 4.35%

CCCCCC(/C=N/Nc1ccccn1)=C\c1ccccc1
inactive: [1] -0.25% | [2] -2.1% | [3] 3.9% | [4] -18.2% | [5] -17.4% | [6] -17.4%

O=C(O)Cc1ccc(Br)cc1
inactive: [1] 29.4% | [2] -8.95% | [3] 11.9% | [4] 10.8% | [5] 1.1% | [6] 5.7%

Cc1ccc(C(=O)OC2CCCC2)cc1
inactive: [1] 7.85% | [2] -0.7% | [3] 0.85% | [4] -7.7% | [5] -15.7% | [6] 4.1%

NC(=O)c1[nH]c(COCCO)nc1N
inactive: [1] -20.4% | [2] -10.4% | [3] 14% | [4] -14.9% | [5] 7.05% | [6] 22.4%

COc1ccc(Cc2ccc(Cl)cc2)c(OC)c1
inactive: [1] 3.3% | [2] 2.25% | [3] 19.8% | [4] 15.2% | [5] -12.2% | [6] -5.15%

CC(NC(=O)CN)C(=O)O (stereo unspecified)
inactive: [1] -43.4% | [2] -8.55% | [3] -8.45% | [4] -22.6% | [5] 5.15% | [6] 4.4%

Cc1cc(N(CCC#N)CCC#N)ccc1C=Nc1ccc(C(=O)NN2C(=O)/C(=C/c3ccc(N(CCC#N)CCC#N)cc3)N=C2c2cc([N+](=O)[O-])ccc2Cl)cc1
inactive: [1] 17.9% | [2] 10.1% | [3] 2.6% | [4] 24% | [5] 4.7% | [6] 7.8%

Cc1cc(N(CCC#N)CCC#N)ccc1/C=C1N=C(/C=C\c2ccccc2)OC\1=O
inactive: [1] 5.5% | [2] -8.5% | [3] 5.5% | [4] 12.2% | [5] 10.3% | [6] 5.3%

COc1ccc(/C=C2\N=C(c3cc(OC)c(OC)c(OC)c3)OC2=O)cc1OC
inactive: [1] 7.1% | [2] 10.9% | [3] 8.5% | [4] 29.9% | [5] -1.85% | [6] 25.1%

CC(C)C(NC(=O)C(=O)c1c[nH]c2ccc(Cl)cc12)C(=O)O (stereo unspecified)
inactive: [1] -28.9% | [2] -9.55% | [3] -5.7% | [4] -10% | [5] -10.2% | [6] -1.95%

COc1cc2c(c(OC)c1OC)-c1cccc(=O)cc1C(NC(C)=O)CC2 (stereo unspecified)
inactive: [1] -3.65% | [2] -14.2% | [3] -3.35% | [4] 8.9% | [5] -2.2% | [6] 21.1%

COc1cc2c(cc1OC)C1=NN(c3ccccc3)C(=O)C1CC2 (stereo unspecified)
inactive: [1] 22.8% | [2] 12.6% | [3] 12.3% | [4] -7.2% | [5] 5.55% | [6] 18.8%

Nc1[nH]n(-c2ccccc2)c(=O)c1C1c2ccccc2Sc2ccccc21
inactive: [1] 8.7% | [2] 11.2% | [3] 16.4% | [4] -66.6% | [5] 15.2% | [6] 16.2%

CCN1CCCC(SC(=O)C(O)(c2ccccc2)c2ccccc2)C1 (stereo unspecified)
inactive: [1] -16.6% | [2] -5.75% | [3] -22.1% | [4] -15.2% | [5] -4.15% | [6] 0.15%

CCOC(=O)NCc1cccc2ccccc12
inactive: [1] 3.2% | [2] -2.7% | [3] -10.3% | [4] -89.4% | [5] 10.7% | [6] 2.5%

Cc1ccccc1N1C(=O)C2CC=CCC2C1=O (stereo unspecified)
inactive: [1] -13.3% | [2] 0.25% | [3] 12.2% | [4] -34.8% | [5] -14.4% | [6] -21.6%

O=C(O)C1Nc2ccccc2NC1=O (stereo unspecified)
inactive: [1] 3.55% | [2] -3.15% | [3] -5.5% | [4] -47% | [5] -4.35% | [6] 3.3%

CCOC(=O)c1c(C)c2c(n1C)CC/C(=C\N1CCOCC1)C2=O
inactive: [1] 11.3% | [2] 13.1% | [3] 13.6% | [4] -13.8% | [5] 14.5% | [6] 15.2%

Cc1nc(Cl)c(Cl)c(Cl)n1
inactive: [1] 5% | [2] -7.9% | [3] -0.6% | [4] 5.55% | [5] -4% | [6] -5.2%

Fc1cccc2nc(-c3ccccc3)cc(OCc3ccccc3)c12
inactive: [1] 0.9% | [2] 8.3% | [3] -30.6% | [4] -1% | [5] 11.8% | [6] -3.4%
